“And” between values parts separate entries of the source, which are not always exact repeats. Identical values can stand only once. Records with an inconclusive call do not appear. Entries that show only a call come without a potency. The source holds several records for some structures; these can differ, active in one and inactive in another. The source made the active and inactive calls. Unless noted, calls follow the shape of the full dose curve.
Potency is read from the fitted curve at half-maximal effect.

Tested on in the first test: not listed separately
Nature of the test: p53 small molecule agonists, cell-based qHTS assay (AID 1963582; active = well fitted activation curve with a large enough effect in the signal ratio in the repeat runs, not every such curve was filed as active; the % refers to the signal ratio). The following applies: HCT-116 p53RE-bla reporter, beta-lactamase FRET ratio, 16 h; series mostly up to 66 µM. A digest of the protocol: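 16 h compound exposure (37 C) of p53 response element–bla cells, preceded by 5 h recovery at 37 C/5% CO2; read-out via LiveBLAzer B/G FRET substrate, 2 h RT, fluorescence intensity.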
As to `CCCCCCCCCCCC[N+](C)(C)C`, the Potency entry was “inactive”.

Regarding `O=C1CCCCCCCCCCC1`, the Potency entry was “inactive”.

For the molecule `CC(=O)[C@H]1CC[C@H]2[C@@H]3CC=C4C[C@@H](O)CC[C@]4(C)[C@H]3CC[C@]12C`, the Potency result is “inactive”.

Turning to `O=C1O[C@H](CO)[C@@H](O)[C@H](O)[C@H]1O`, the Potency entry was “inactive”.

Regarding `Brc1nc2ccccc2s1`, the Potency entry was “inactive”.

Regarding `Oc1ccc2ccccc2c1N=Nc1ccccc1`, the Potency entry is “inactive”.

On to `Nc1cc([N+](=O)[O-])ccc1C(=O)O`, for which the Potency result was “inactive”.

`CCCCCCCCCCCCCC[N+](C)(C)Cc1ccccc1`: the Potency result was “inactive”.

Turning to `CCCCCCCCOc1ccc(C(=O)c2ccccc2)c(O)c1`, the Potency entry is “inactive”.

For the molecule `Clc1ccc(Cl)c(Cl)c1Cl`, the Potency result is “inactive”.

In the case of `COc1ccc(C(Cl)=C(c2ccc(OC)cc2)c2ccc(OC)cc2)cc1`, the Potency entry was “inactive”.

Take `CCCCC1(COC(=O)CCC(=O)O)C(=O)N(c2ccccc2)N(c2ccccc2)C1=O`: the Potency entry is “inactive”.

For the molecule `CN(C)CCCN`, the Potency result was “inactive”.

As for `C=C(C)C(=O)O[C@H]1C[C@@H]2CC[C@@]1(C)C2(C)C`, the Potency result is “inactive”.

For the molecule `C=CCOC(=O)c1ccccc1C(=O)OCC=C`, the Potency result is “inactive”.

For `CC(=O)c1ccc(S(=O)(=O)NC(=O)NC2CCCCC2)cc1`, the Potency result was “inactive”.

As for `CCC(O)OC(O)CC` (stereo unspecified), the Potency result is “inactive”.

For `COCCOC(=O)c1ccccc1C(=O)OCCOC`, the Potency result was “inactive”.

Regarding `CC(C)CC(=O)CC(C)CC(C)C` (stereo unspecified), the Potency entry was “inactive”.

Turning to `O=c1n(CC2CO2)c(=O)n(CC2CO2)c(=O)n1CC1CO1` (stereo unspecified), the Potency was 18.1 µM (active) and 20.4 µM (active).

Turning to `O=C(/C=C/C=C/c1ccc2c(c1)OCO2)N1CCCCC1`, the Potency entry was “inactive”.

`Cc1cc(Cc2ccc(N)c(C)c2)ccc1N`: the Potency entry was “inactive”.

`CCC[C@H](N[C@@H](C)C(=O)N1[C@H](C(=O)O)C[C@@H]2CCCC[C@@H]21)C(=O)OCC`: the Potency result is “inactive”.

On to `c1ccc2c(c1)Cc1ccccc1-2`, for which the Potency entry is “inactive”.

Regarding `CCCOC(=O)NCCCN(C)C`, the Potency result is “inactive”.

Regarding `CCCCOC(=O)CC(CC(=O)OCCCC)(OC(C)=O)C(=O)OCCCC`, the Potency result was “inactive”.

As to `C=CC[N+](C)(C)CC=C`, the Potency entry is “inactive”.

In the case of `CC(O)COCC(C)O` (stereo unspecified), the Potency result is “inactive”.

In the case of `CCCCC/C=C\C/C=C\CCCCCCCC(=O)OC`, the Potency result was “inactive”.

As for `Nc1ncnc2nc[nH]c12`, the Potency entry is “inactive”.

Regarding `Cc1ccc(N)c(S(=O)(=O)O)c1`, the Potency result was “inactive”.

Regarding `NCCOCCO`, the Potency result was “inactive”.

For the molecule `CC(=O)Oc1ccc(C)cc1`, the Potency result was “inactive”.

Take `O=S1(=O)CCCO1`: the Potency result was “inactive”.

As to `C=C(C)C(=O)OCC(CC)(COC(=O)C(=C)C)COC(=O)C(=C)C`, the Potency entry was “inactive”.

On to `O=[N+]([O-])c1cccc(Cl)c1`, for which the Potency entry is “inactive”.

Take `CCOCC(=O)O`: the Potency entry was “inactive”.

In the case of `C=CCc1ccc(OC)c(OC)c1`, the Potency entry was “inactive”.

Turning to `Clc1ccccn1`, the Potency entry is “inactive”.

Take `Cc1cccc([N+](=O)[O-])c1C`: the Potency entry was “inactive”.

The next test deals with 5-hydroxytryptamine receptor 2A (Homo sapiens) (UniProt P28223). Nature of the test: 5-hydroxytryptamine receptor 2A (HTR2A) small molecule antagonists, cell-based qHTS assay (AID 1963586). Also: nearly all actives have a fitted effect of over 45% in size. The following applies: HTR2A-CHO cells, DOI-induced calcium flux, fluorescence; series mostly up to 61.5 µM. The method in brief: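 CHO cells stably expressing human HTR2A were plated for 18 h at 37 C, then loaded with calcium dye for 1 h. Compounds were preincubated 5 min at room temperature before DOI (4 nM solution) was added. Kinetic fluorescence was read for 3 min.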
Sequence of 5-hydroxytryptamine receptor 2A (Homo sapiens) (P28223 whole entry, looked up): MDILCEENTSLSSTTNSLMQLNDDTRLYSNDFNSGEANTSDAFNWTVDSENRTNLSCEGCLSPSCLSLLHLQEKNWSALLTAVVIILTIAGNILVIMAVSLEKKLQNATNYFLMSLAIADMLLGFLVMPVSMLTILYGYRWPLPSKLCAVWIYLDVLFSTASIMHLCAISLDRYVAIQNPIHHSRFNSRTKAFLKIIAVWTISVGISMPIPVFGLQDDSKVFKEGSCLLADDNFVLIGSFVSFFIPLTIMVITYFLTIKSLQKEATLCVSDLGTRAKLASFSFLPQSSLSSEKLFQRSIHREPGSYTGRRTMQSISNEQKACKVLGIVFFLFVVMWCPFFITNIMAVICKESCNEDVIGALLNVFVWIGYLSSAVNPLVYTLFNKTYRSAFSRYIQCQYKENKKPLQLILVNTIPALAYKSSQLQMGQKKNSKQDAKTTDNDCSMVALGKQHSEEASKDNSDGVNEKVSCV
For the molecule `CCCCCCCCCCCC[N+](C)(C)C`, the Potency entry was “inactive”.

On to `CC(=O)[C@H]1CC[C@H]2[C@@H]3CC=C4C[C@@H](O)CC[C@]4(C)[C@H]3CC[C@]12C`, for which the Potency result is “inactive”.

For the molecule `Oc1ccc2ccccc2c1N=Nc1ccccc1`, the Potency result is “inactive”.

`Nc1cc([N+](=O)[O-])ccc1C(=O)O`: the Potency entry is “inactive”.

Take `CCCCCCCCCCCCCC[N+](C)(C)Cc1ccccc1`: the Potency was 1.2 µM (active) and 4.1 µM (active) and inactive.

Consider `CCCCCCCCOc1ccc(C(=O)c2ccccc2)c(O)c1`, for which the Potency result is “inactive”.

As to `COc1ccc(C(Cl)=C(c2ccc(OC)cc2)c2ccc(OC)cc2)cc1`, the Potency result is “inactive”.

As to `CCCCC1(COC(=O)CCC(=O)O)C(=O)N(c2ccccc2)N(c2ccccc2)C1=O`, the Potency result is “inactive”.

Regarding `CC(=O)c1ccc(S(=O)(=O)NC(=O)NC2CCCCC2)cc1`, the Potency entry was “inactive”.

With `CCC(O)OC(O)CC` (stereo unspecified), the Potency result is “inactive”.

Consider `COCCOC(=O)c1ccccc1C(=O)OCCOC`, for which the Potency entry is “inactive”.

Regarding `CC(C)CC(=O)CC(C)CC(C)C` (stereo unspecified), the Potency result is “inactive”.

Turning to `Cc1cc(Cc2ccc(N)c(C)c2)ccc1N`, the Potency result was “inactive”.

As to `c1ccc2c(c1)Cc1ccccc1-2`, the Potency result was “inactive”.

As for `CCCOC(=O)NCCCN(C)C`, the Potency entry was “inactive”.

Regarding `CCCCOC(=O)CC(CC(=O)OCCCC)(OC(C)=O)C(=O)OCCCC`, the Potency result is “inactive”.

`C=CC[N+](C)(C)CC=C`: the Potency result was “inactive”.

For the molecule `CC(O)COCC(C)O` (stereo unspecified), the Potency entry was “inactive”.

As to `CCCCC/C=C\C/C=C\CCCCCCCC(=O)OC`, the Potency entry is “inactive”.

For `Nc1ncnc2nc[nH]c12`, the Potency result is “inactive”.

As to `Cc1ccc(N)c(S(=O)(=O)O)c1`, the Potency result was “inactive”.

For `CC(=O)Oc1ccc(C)cc1`, the Potency entry was “inactive”.

For `O=S1(=O)CCCO1`, the Potency entry was “inactive”.

`C=C(C)C(=O)OCC(CC)(COC(=O)C(=C)C)COC(=O)C(=C)C`: the Potency entry is “inactive”.

For the molecule `C=CCc1ccc(OC)c(OC)c1`, the Potency entry was “inactive”.

With `Clc1ccccn1`, the Potency result was “inactive”.

A further test has the same target. In words: 5-hydroxytryptamine receptor 2A (HTR2A) small molecule agonists, cell-based qHTS assay (AID 1963587). Also: nearly all actives have a fitted effect of over 30% in size. The note with it: HTR2A-CHO cells, calcium flux fluorescence, agonist mode; series mostly up to 76.8 µM. The method in brief: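 Kinetic calcium-flux fluorescence (2 min, 1 sec intervals) after compound addition in agonist mode. HTR2A-CHO cells were cultured 18 h, then dye-loaded 1 h at 37 C.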
As for `CCCCCCCCCCCC[N+](C)(C)C`, the Potency result was “inactive”.

Turning to `O=C1CCCCCCCCCCC1`, the Potency result was “inactive”.

For `O=C1O[C@H](CO)[C@@H](O)[C@H](O)[C@H]1O`, the Potency result is “inactive”.

As for `Oc1ccc2ccccc2c1N=Nc1ccccc1`, the Potency entry was “inactive”.

Regarding `Nc1cc([N+](=O)[O-])ccc1C(=O)O`, the Potency result is “inactive”.

With `CCCCCCCCCCCCCC[N+](C)(C)Cc1ccccc1`, the Potency entry is “inactive and 20 mM (active)”.

Consider `Clc1ccc(Cl)c(Cl)c1Cl`, for which the Potency result was “inactive”.

Turning to `CCCCC1(COC(=O)CCC(=O)O)C(=O)N(c2ccccc2)N(c2ccccc2)C1=O`, the Potency entry is “inactive”.

Regarding `CN(C)CCCN`, the Potency entry was “inactive”.

Consider `C=C(C)C(=O)O[C@H]1C[C@@H]2CC[C@@]1(C)C2(C)C`, for which the Potency entry was “inactive”.

On to `CC(=O)c1ccc(S(=O)(=O)NC(=O)NC2CCCCC2)cc1`, for which the Potency entry was “inactive”.

Regarding `CCC(O)OC(O)CC` (stereo unspecified), the Potency result was “inactive”.

Take `COCCOC(=O)c1ccccc1C(=O)OCCOC`: the Potency result was “inactive”.

Consider `CC(C)CC(=O)CC(C)CC(C)C` (stereo unspecified), for which the Potency entry was “inactive”.

In the case of `O=c1n(CC2CO2)c(=O)n(CC2CO2)c(=O)n1CC1CO1` (stereo unspecified), the Potency entry is “inactive”.

As to `O=C(/C=C/C=C/c1ccc2c(c1)OCO2)N1CCCCC1`, the Potency is 6.18 µM (active) and inactive.

In the case of `CCC[C@H](N[C@@H](C)C(=O)N1[C@H](C(=O)O)C[C@@H]2CCCC[C@@H]21)C(=O)OCC`, the Potency result was “inactive”.

`c1ccc2c(c1)Cc1ccccc1-2`: the Potency entry is “inactive”.

For `CCCOC(=O)NCCCN(C)C`, the Potency entry is “inactive”.

Turning to `CCCCOC(=O)CC(CC(=O)OCCCC)(OC(C)=O)C(=O)OCCCC`, the Potency entry is “inactive”.

Turning to `CCCCC/C=C\C/C=C\CCCCCCCC(=O)OC`, the Potency entry is “inactive”.

For `Nc1ncnc2nc[nH]c12`, the Potency entry was “inactive”.

With `NCCOCCO`, the Potency result is “inactive”.

Turning to `CC(=O)Oc1ccc(C)cc1`, the Potency result was “inactive”.

In the case of `C=C(C)C(=O)OCC(CC)(COC(=O)C(=C)C)COC(=O)C(=C)C`, the Potency entry was “inactive”.

Take `O=[N+]([O-])c1cccc(Cl)c1`: the Potency entry is “inactive”.

`CCOCC(=O)O`: the Potency result is “inactive”.

In the case of `C=CCc1ccc(OC)c(OC)c1`, the Potency entry is “inactive”.

As to `Clc1ccccn1`, the Potency entry was “inactive”.

Consider `Cc1cccc([N+](=O)[O-])c1C`, for which the Potency result was “inactive”.

The values are drawn from PubChem BioAssay (Tox21).
